An excerpt weighted towards active compounds, which were near 1.2% of everything screened.
NR5A2 inv ag: LRH-1 (NR5A2) inverse agonists, primary screen, cell-based, luminescence, HEK293T, StAR-luciferase reporter; Nuclear receptor subfamily 5 group A member 2 (Homo sapiens), O00482; LRH-1 transfected, 24 h; inhibition, % at 3.6 µM; actives 0.13% (n = 360,000); AID 602396, 2012;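 active means inhibition above the mean inhibition of all tested compounds plus 3 SD, cut at about 73% in these data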;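 further: 0% = DMSO wells and 100% = reporter-only cells lacking LRH-1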
SRC3 inh: SRC3 coactivator transcriptional activity inhibitors, primary screen, cell-based, luminescence. actives 0.17% (n = 360,000). AID 588352, 2011. HEK293 GAL4-SRC3 luciferase reporter. Nuclear receptor coactivator 3 (Homo sapiens), Q9Y6Q9. inhibition, % at 3.6 µM;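 active means inhibition above a per-campaign cutoff, the mean of all compounds plus 3 SD, cut at about 60% in these data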;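 further: 0% = DMSO-treated cells and 100% = gossypol-treated cells at 36 µM; higher means less SRC3-driven luciferase light from the GAL4 reporter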
Shn3 inh set2: reduction of Shn3 3'UTR firefly luciferase signal, primary screen, Schnurri-3 inhibitor project, cell-based, Clone20 osteoblasts, set 2; AID 588674, 2011; actives 0.52% (n = 360,000); Clone20 osteoblast Shn3 3'UTR firefly luciferase, 24 h; inhibition, % at 12.5 µM;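 active means mean inhibition of at least 75% with every replicate also reaching 75%; inconclusive means mean inhibition at least 75% but some replicate below; inactive means mean inhibition below 75%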;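 further: 0% = median of neutral control wells and 100% = pilot-screen positive control compound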
NCOA1 inh: SRC1 coactivator transcriptional activity inhibitors, primary screen, cell-based, luminescence; Nuclear receptor coactivator 1 (Homo sapiens), Q15788; HEK293 GAL4-SRC1 luciferase reporter; inhibition, % at 3.6 µM; actives 0.12% (n = 360,000);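 active means inhibition above the campaign mean plus 3 SD, with each screening campaign given its own cutoff, cut at about 60% in these data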;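 further: 0% = DMSO treated cells and 100% = gossypol at 36 µM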
LMP1 NFkB inh: EBV LMP1-driven NF-kappaB luciferase reporter inhibitors, primary screen, cell-based, luminescence, single point; inhibition, % at 12.5 µM; actives 0.69% (n = 350,000); LMP1-induced NF-kappaB luciferase reporter cells; in the data active means inhibition above about 41%; inconclusive means no clear call, values can overlap the other calls;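 further: 0% = neutral control wells and 100% = reference inhibitor control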
SRC2 inh: inhibition of GAL4-SRC2 driven luciferase reporter, primary screen, SRC2 inhibitor project, cell-based, luminescence | Nuclear receptor coactivator 2 (Homo sapiens), Q15596 | HEK293 GAL4-SRC2 luciferase reporter | inhibition, % at 9 µM | actives 0.17% (n = 370,000) | AID 651957, 2012;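 active means inhibition above the mean inhibition of all tested compounds plus 3 SD, set per campaign, cut at about 52% in these data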;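 further: 0% = DMSO treated cells and 100% = cells given Gossypol at 36 µM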
The depositor's hits bear a star; ? = inconclusive; . = not tested or not shown.

SMILES	NR5A2 inv ag	SRC3 inh	Shn3 inh set2	NCOA1 inh	LMP1 NFkB inh	SRC2 inh
CCn1c(COc2ccccc2)nnc1SCC(=O)Nc1ccc(Oc2ccccc2)cc1	.	.	.	.	.	9
NC(=O)C(C(=O)/C=C/c1ccc(Cl)cc1)=C1SCCS1	25	66*	.	44	25	-12
CC1CCC2(CC1)CCN(CCCOC(=O)Nc1cccc(C(F)(F)F)c1)C2=O (stereo unspecified)	.	.	.	.	.	-6
CCN(CC)C(=O)CSc1nnc(-c2ccccn2)n1C	.	.	.	.	.	-19
C[C@@H]1CN(c2ccc(N3CCN(C(=O)OC(C)(C)C)C[C@@H]3C)cc2C#N)C[C@H](C)O1	.	.	.	.	.	2
O=C(OCn1ncc(Cl)c(Cl)c1=O)c1ccc(C(F)(F)F)cc1	-18	0	95*	-38	-32	-3
CC1(C)CC(=O)C2=C(C1)Nc1ccccc1NC2c1cc(Cl)ccc1O (stereo unspecified)	20	2	19	-8	85*	10
COc1ccc(-n2cc(C(=O)c3ccccc3O)cn2)cc1	-92	-36	9	-35	50*	-30
C=C(C(=O)c1ccccc1)C(CC(=O)c1ccccc1)c1ccccc1 (stereo unspecified)	14	38	89*	8	69*	24
CCOC(=O)N1CCN(C(=O)C[C@H]2C[C@@]3(C(=O)OC)C(=C[C@H](C4CCCC4)O[C@@H]3C)N(Cc3cccc4ccccc34)C2=O)CC1	.	.	.	.	.	-1
COc1ccc(NC(=O)Nc2nc(C(N)C3CCCCC3)cs2)cc1 (stereo unspecified)	2	6	-36	-5	.	32
CS(=O)(=O)N[C@@H]1C[C@@H]2O[C@@H](CO)CC[C@@H]2O[C@@H]1CCc1ccc(-c2ccccc2F)cc1	.	.	.	.	.	-16
Oc1ccccc1-c1cc(C(F)(F)C(F)F)nc(-c2ccccc2)n1	-4	7	-13	-1	10	12
CCOC(=O)CNC(=O)C1(NC(=O)CNC(=O)OCc2ccccc2)CCCC1	-29	-16	91*	-10	-8	12
O=C(Nc1ccccc1)OCCN1C(=O)CCC12CCC(c1ccccc1)CC2 (stereo unspecified)	.	.	.	.	.	-9
C[n+]1c2n(c3ccccc31)N=C(c1ccc(-c3ccccc3)cc1)CS2	58	63*	72	-5	23	-54
CC(=O)CC[C@H]1CC[C@]2(CCCN(Cc3nccn3C)C2)O1	.	.	.	.	.	9
CCN1/C(=C/c2ccc3cc(C)ccc3[n+]2CC)Sc2ccccc21	96*	55	84	65*	-6	-30
C=CCN1C(=O)[C@@H](CC(=O)NCc2cccc3ccccc23)[C@]2(C(=O)OCC)CCCCC/C=C/12	.	.	.	.	.	-11
CCCCCCCCCC[N+](C)(C)CC/C=C1/c2ccccc2Sc2ccc(Cl)cc21	-4	9	87*	-36	8	.
CS(=O)(=O)Nc1cccc2cccnc12	-14	-1	17	-13	-11	-42
O=C(Nc1ccc(N2CCOCC2)c(S(=O)(=O)Nc2ccccc2Cl)c1)c1ccccc1	-15	-7	-10	-1	2	-1
O=C(NCc1ccccc1F)c1ccc2c(c1)OCO2	-26	-21	-2	-2	1	10
Nc1nc(-c2cccs2)c(CC(=O)O)s1	1	-7	-11	-2	-13	-9
CSc1nc2cc3c(cc2n1C(=O)c1ccc(C)cc1)OCCO3	-24	-9	-20	-6	44*	-34
SMILES	NR5A2 inv ag	SRC3 inh	Shn3 inh set2	NCOA1 inh	LMP1 NFkB inh	SRC2 inh
CC(=NNC(=O)CSc1nnc(-c2ccc(C(C)(C)C)cc2)n1-c1ccccc1)c1cccc2ccccc12	.	.	.	.	.	27
C[C@H](CCC(=O)N(c1ccccc1)c1ccccc1)CC1CCCCC1	.	.	.	.	.	-1
COc1ccc(C(=O)N/C(=C\c2ccc3c(c2)OCO3)C(=O)N2CCOCC2)cc1	3	8	-8	10	49*	-19
O=C(O)Cc1sc(Nc2ccc(Cl)cc2)nc1-c1cccs1	.	.	.	.	51*	-42
COc1ccc(-c2nc3ccc(C)cn3c2NCc2ccccc2)cc1SC1CCCCC1	-5	3	98*	1	-8	.
CC(COc1ccc(Cl)cc1)CN1CCC(C(O)(c2ccccc2)c2ccccc2)CC1 (stereo unspecified)	.	.	.	.	.	10
COc1ccc(-c2cn[nH]c2-c2ccc(O)cc2O)cc1	9	48	15	55	15	54*
COc1ccc(C2C3=C(Nc4ncnn42)c2ccccc2CCC3)cc1 (stereo unspecified)	13	-4	7	14	7	-16
O=C(NCCCN1CCN(c2ccc(F)cc2)CC1)C1CCCN(c2ncnc3c2nc2n3CCCCC2)C1 (stereo unspecified)	9	-24	32	1	9	11
Cc1c(C(=O)N(Cc2cccc(Br)c2)C2CCS(=O)(=O)C2)oc2ccccc12 (stereo unspecified)	5	1	86*	2	-10	-17
CN(Cc1ccc(OC(F)F)cc1)C(=O)c1cccc(S(=O)(=O)N2CCN(Cc3ccccc3)CC2)c1	36	31	89*	25	5	20
O=C1c2ccccc2C(=O)c2c1cccc2-n1nnc2ccccc21	-9	14	10	-28	2	-11
CC(c1ccccc1)n1cc(C(=O)NCCCN2CCCC2)nn1 (stereo unspecified)	.	.	.	.	.	6
CCc1ccc(/C=C2\SC(=S)N(CCC(=O)Nc3cc(C)on3)C2=O)cc1	3	19	0	11	6	48
CN(C)c1ccc(/C=C/c2ccc3c4ccccc4ccc3[n+]2-c2ccccc2)cc1	91*	77*	93*	71*	-19	-25
NNC(=O)c1cc2ccccc2cc1O	25	62*	50	55	51*	71*
C/C(=N\NC(=O)C(c1ccccc1)c1ccccc1)c1ccccn1	2	28	88*	16	8	-100
O=C(N/N=C/c1ccc([N+](=O)[O-])o1)c1ccc2c(c1)OCO2	48	-17	24	-36	0	67*
C=CCN1[C@@H](Cc2ccccc2)COc2cccc(F)c2S1(=O)=O	.	.	.	.	.	2
CS(=O)(=O)c1ccc(C(=O)OCC(=O)NC23CC4CC(CC(C4)C2)C3)cc1[N+](=O)[O-]	5	3	68	-19	-6	-6
CC(=O)c1cn(CCOc2cc(C)ccc2C)c2ccccc12	38	17	90*	43	0	23
CC(=O)N1CCN(c2ccc(N3CCN(C(C)=O)[C@@H](C)C3)c(C)c2)[C@@H](C)C1	.	.	.	.	.	13

Screens as filed in PubChem BioAssay.
